Structures are written as SMILES. Inconclusive results are not listed. Entries that show only a call come without a potency. The source made the active and inactive calls. Calls come from the whole dose curve; as a rule, active = well fitted activation curve with a large enough effect in the repeat runs; inconclusive = weak or mixed curves; inactive = flat fitted curve, though single readings scatter.
Potency is the fitted concentration of half-maximal effect.

This assay is described as follows: A CellTox Green Cytotoxicity Assay to monitor cytotoxicity in HepG2 cells - 16 hour (AID 1224876). Note: nearly all actives have a fitted effect of over 45% in size. The note with it: CellTox Green fluorescence; series mostly up to 76.8 µM. The procedure, abridged: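 Continuous culture of HepG2 cells with a membrane-impermeant DNA dye; rising fluorescence marks dead cells. Compound exposure lasted up to 40 h at 37 C, with reads every 8 h from 0 h.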
On to `c1ccc2ncccc2c1`, for which the Potency entry was “inactive”.

Turning to `Cc1ccc(C)c(O)c1`, the Potency result was “inactive”.

Turning to `CNC[C@H](O)c1ccc(O)c(O)c1`, the Potency result was “inactive”.

Consider `O=C1OC2(c3ccccc31)c1cc(I)c(O)c(I)c1Oc1c2cc(I)c(O)c1I`, for which the Potency was 11.8 µM (active) [middle of 4 runs].

On to `CCOC(=O)C(C)Oc1ccc(Oc2cnc3cc(Cl)ccc3n2)cc1` (stereo not given), for which the Potency result is “inactive”.

As to `COc1ccc(C(=O)c2ccccc2O)c(O)c1`, the Potency entry is “inactive”.

In the case of `CC(=O)Nc1ccc2c(c1)Cc1cc(NC(C)=O)ccc1-2`, the Potency result was “inactive”.

Consider `CN(C)/N=N/c1nc[nH]c1C(N)=O`, for which the Potency result is “inactive”.

With `COc1ccc2nc(N)sc2c1`, the Potency entry was “inactive”.

On to `O=C(O)CCCC(=O)O`, for which the Potency result was “inactive”.

`CCCN1C=CN(C)C1`: the Potency entry is “inactive”.

Take `NCCN`: the Potency entry was “inactive”.

Turning to `Cc1cccc(Nc2ccccc2C(=O)O)c1C`, the Potency result is “inactive”.

With `CN1CCOCC1`, the Potency result was “inactive”.

Take `Oc1c(Cl)ccc(Cl)c1Cl`: the Potency entry was “inactive”.

Take `Clc1ccc(Sc2cc(Cl)c(Cl)cc2Cl)cc1`: the Potency result is “inactive”.

`CN(C)C`: the Potency entry is “inactive”.

Regarding `C=CCCCCCCCCCC`, the Potency entry is “inactive”.

Take `O=C(O)CCCCCCCCCCCC(=O)O`: the Potency result was “inactive”.

With `C[C@]12C=CC(=O)C=C1CC[C@H]1[C@@H]3C[C@@H](O)[C@](O)(C(=O)CO)[C@@]3(C)C[C@H](O)[C@@]12F`, the Potency entry is “inactive”.

Regarding `O=C(O)COCCN1CCN(C(c2ccccc2)c2ccc(Cl)cc2)CC1` (stereo not given), the Potency result is “inactive”.

Take `NC[C@H](O)c1ccc(O)c(O)c1`: the Potency result was “inactive”.

Consider `CCCCCCCC/C=C\CCCCCCCC(=O)O`, for which the Potency result is “inactive”.

On to `CC(=O)OC(C)C`, for which the Potency entry is “inactive”.

For the compound `CC(=O)Oc1c(C)c(C)c2c(c1C)CC[C@@](C)(CCC[C@H](C)CCC[C@H](C)CCCC(C)C)O2`, the Potency entry is “inactive”.

The record behind these values is PubChem BioAssay (Tox21).
